Experimental data taken from the supplement of paper PMC9446081.
Hit rate of the full screen: of about 39,000 compounds, about 220 (0.56%) showed activity. The entries come from a sample that favours actives as a whole. A number with no mark means an inactive call.

Each compound was assayed on Escherichia coli K-12 BW25113 (assay: relative growth (OD600 normalised to plate interquartile mean) (fraction); higher = less growth inhibition, active = 0.2 or less). Details: 50 µM; LB; incubation time: overnight (16-24 h).
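Also: Wild-type cells incubated without shaking, value is the mean of two biological replicates.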

`C[C@@H]1CCCCO[C@@H](CN(C)C(=O)Nc2ccc3c(c2)OCO3)[C@@H](C)CN([C@@H](C)CO)C(=O)c2cc(NS(=O)(=O)c3ccccc3)ccc2O1` and `Cc1ccc(S(=O)(=O)Nc2ccc3c(c2)C(=O)N([C@H](C)CO)C[C@@H](C)[C@@H](CN(C)C(=O)c2ccccc2)OCCCC[C@H](C)O3)cc1` are the same in relative growth: 1.01 for the first, 1.01 for the second.

Compared with `C[C@@H]1CN([C@H](C)CO)C(=O)c2ccccc2-c2ccccc2CO[C@@H]1CN(C)S(=O)(=O)c1cn(C)cn1`, `Cc1ccc(S(=O)(=O)Nc2ccc3c(c2)C(=O)N([C@@H](C)CO)C[C@H](C)[C@@H](CN(C)S(=O)(=O)c2cn(C)cn2)O3)cc1` is lower in relative growth: 0.997 for the first, 0.932 for the second.

Going from `O=C(C[C@H]1CC[C@H]2[C@@H](COC[C@@H](O)CN2S(=O)(=O)c2ccccc2)O1)N1CCOCC1` to `CN(C)CCCNC(=O)C[C@H]1CC[C@H]2[C@@H](COC[C@@H](O)CN2C(=O)c2cc(Cl)cc(Cl)c2)O1`, the relative growth rises from 0.964 to 0.968.

Compared with `CC1(C)SC2C(NC(=O)C(N)c3ccccc3)C(=O)N2C1C(=O)[O-].[Na+]` (stereo unspecified), `CC1(C)S[C@H]2[C@@H](NC(=O)[C@@H](N)c3ccccc3)C(=O)N2[C@@H]1C(=O)O` is lower in relative growth: 1.06 for the first, 1.01 for the second.

Going from `CC1(C)SC2C(NC(=O)C(N)c3ccc(O)cc3)C(=O)N2C1C(=O)O` (stereo unspecified) to `CC1(C)S[C@@H]2[C@H](NC(=O)[C@H](N)c3ccc(O)cc3)C(=O)N2[C@H]1C(=O)O`, the relative growth falls from 1.1 to 0.516.

Going from `COc1cc(N)ccn1` to `Nc1ccccc1C(=O)NCCN1CCNC1=O`, the relative growth falls from 1.07 to 1.01.

Compared with `O=C(C[C@H]1C[C@H]2c3cc(NS(=O)(=O)c4ccc(F)cc4)ccc3O[C@H]2[C@H](CO)O1)NCc1ccccn1`, `COCCNC(=O)C[C@H]1C[C@H]2c3cc(NS(C)(=O)=O)ccc3O[C@H]2[C@H](CO)O1` is higher in relative growth: 0.998 for the first, 1.01 for the second.

Going from `OC[C@@H](O)[C@H]1O[C@H](c2ccccc2)OC[C@@H]1O` to `C[C@@H]1CCCCO[C@@H](CN(C)S(C)(=O)=O)[C@H](C)CN([C@H](C)CO)C(=O)c2cc(NS(=O)(=O)c3ccccc3)ccc2O1`, the relative growth falls from 1.05 to 0.997.

`COc1ccc(S(=O)(=O)Nc2ccc3c(c2)C(=O)N([C@H](C)CO)C[C@@H](C)[C@@H](CN(C)C(=O)Nc2c(C)noc2C)O3)cc1` and `Cc1noc(C)c1S(=O)(=O)Nc1ccc2c(c1)C(=O)N([C@H](C)CO)C[C@@H](C)[C@H](CN(C)S(=O)(=O)c1ccc(Cl)cc1)O2` are the same in relative growth: 1 for the first, 1 for the second.

`CSC1=N[C@@]2(C)CCCC[C@@H]2c2c1ccc1ccccc21` and `C[C@H](CO)N1C[C@H](C)[C@H](CN(C)Cc2ccccc2)OCCCC[C@H](C)Oc2ccc(NC(=O)C3CCCCC3)cc2C1=O` are the same in relative growth: 1.01 for the first, 1.01 for the second.

Going from `COc1ccc(C(=O)Nc2ccc3c(c2)C(=O)N(C)[C@@H]2CC[C@H](CC(=O)NCC4CC4)O[C@@H]2CO3)cc1` to `C[C@H](CO)N1C[C@H](C)[C@H](CN(C)S(C)(=O)=O)Oc2c(NC(=O)c3ccc(-c4nccs4)cc3)cccc2C1=O`, the relative growth rises from 0.982 to 0.995.

Compared with `NCCCC[C@@H](N)C(=O)N[C@@H](Cc1c[nH]c2ccccc12)C(=O)N[C@@H](CCCCN)C(=O)O`, `C[C@H](NC(=O)[C@@H](Cc1ccc2ccccc2c1)NC(=O)[C@@H](C)N)C(=O)N[C@@H](Cc1c[nH]c2ccccc12)C(=O)N[C@H](Cc1ccccc1)C(=O)N[C@@H](CCCCN)C(N)=O` is lower in relative growth: 0.994 for the first, 0.98 for the second.

Going from `COc1ccc(C#Cc2ccc3c(c2)O[C@@H](CN(C)C(=O)CN2CCOCC2)[C@@H](C)CN([C@H](C)CO)S3(=O)=O)cc1` to `C[C@@H]1CN([C@@H](C)CO)C(=O)c2cc(-c3cccc(C(=O)N(C)C)c3)cnc2O[C@H]1CN(C)C(=O)Cc1ccccn1`, the relative growth falls from 0.997 to 0.986.

Compared with `C(=C\c1ccccc1)/CSc1ncnc2c1oc1ccccc12`, `C[C@H](CO)N1C[C@H](C)[C@H](CN(C)Cc2ccccc2)Oc2c(NC(=O)Nc3cccc4ccccc34)cccc2C1=O` is lower in relative growth: 1.02 for the first, 1 for the second.

First: CC(=CC(=O)OCCCCCCCCC(=O)O)CC1OCC(CC2OC2C(C)C(C)O)C(O)C1O (stereo unspecified)
Second: CCC1OC(=O)CC(O)C(C)C(OC2OC(C)C(OC3CC(C)(O)C(O)C(C)O3)C(N(C)C)C2O)C(CC=O)CC(C)C(=O)C=CC(C)=CC1COC1OC(C)C(O)C(OC)C1OC.O=C(O)C(O)C(O)C(=O)O (stereo unspecified)
The relative growth of the first is lower: 0.526 for the first, 1.09 for the second.

Going from `CC[C@H]1OC(=O)C[C@@H](O)[C@H](C)[C@@H](O[C@@H]2O[C@H](C)[C@@H](O[C@H]3C[C@@](C)(O)[C@@H](O)[C@H](C)O3)[C@H](N(C)C)[C@H]2O)[C@@H](CC=O)C[C@@H](C)C(=O)/C=C/C(C)=C/[C@@H]1CO[C@@H]1O[C@H](C)[C@@H](O)[C@@H](OC)[C@H]1OC` to `CCCN(C)C[C@@H]1OCCCC[C@H](C)Oc2ccc(NC(=O)CCC(F)(F)F)cc2C(=O)N([C@@H](C)CO)C[C@@H]1C`, the relative growth rises from 0.971 to 1.

Going from `OC[C@@H](O)[C@@H](O)[C@@H](O)[C@@H](O)[C@@H](O)CO` to `C[C@H](CO)N1C[C@H](C)[C@H](CN(C)C(=O)Nc2ccc(C(F)(F)F)cc2)Oc2ccc(NS(=O)(=O)c3ccc(F)cc3)cc2C1=O`, the relative growth falls from 1 to 0.994.

Compared with `c1n[nH]nc1SSc1cn[nH]n1`, `COc1ccc2cc1Oc1ccc(cc1)CC1c3c(cc4c(c3Oc3cc5c(cc3OC)CCN(C)C5C2)OCO4)CCN1C` (stereo unspecified) is higher in relative growth: 0.536 for the first, 0.844 for the second.

For `COc1ccc2cc1Oc1ccc(cc1)C[C@H]1c3c(cc4c(c3Oc3cc5c(cc3OC)CCN(C)[C@@H]5C2)OCO4)CCN1C`, the relative growth was 0.993.

For `CCOC(=O)OC(C)OC(=O)C1N2C(=O)C(NC(=O)C(N)c3ccccc3)C2SC1(C)C.Cl` (stereo unspecified), the relative growth was 0.0511 (active).
`CC1(C)S[C@@H]2[C@H](NC(=O)[C@H](N)c3ccccc3)C(=O)N2[C@H]1C(=O)OCOC(=O)[C@@H]1N2C(=O)C[C@H]2S(=O)(=O)C1(C)C` was tested, and the relative growth was 0.107 (active).
With `CC(N)O.Cc1cc(CC(C)CC(C)(C)C)n(O)c(=O)c1` (stereo unspecified) the relative growth was 0.0449 (active).
`NCCCC[C@H](NC(=O)[C@@H](NC(=O)[C@H](Cc1c[nH]c2ccccc12)NC(=O)[C@H](CCCCN)NC(=O)[C@H](CCCCN)NC(=O)[C@H](Cc1c[nH]c2ccccc12)NC(=O)[C@H](Cc1c[nH]c2ccccc12)NC(=O)[C@H](CCCCN)NC(=O)[C@@H](N)CCCCN)C(c1ccccc1)c1ccccc1)C(N)=O` was tested, and the relative growth was 0.149 (active).
For `C/C(=C\C(=O)OCCCCCCCCC(=O)O)C[C@@H]1OC[C@H](C[C@@H]2O[C@H]2[C@@H](C)[C@H](C)O)[C@@H](O)[C@H]1O`, the relative growth was 0.166 (active).
In the case of `CC[C@H]1OC(=O)C[C@@H](O)[C@H](C)[C@@H](O[C@@H]2O[C@H](C)C[C@H](N(C)C)[C@H]2O)[C@@H](CC=O)C[C@@H](C)C(=O)/C=C/[C@]2(C)O[C@H]2[C@@H]1C`, the relative growth is reported as 0.149 (active).
For `Cl.NC1CCN(c2c(F)cc3c(=O)c(C(=O)O)cn(C4CC4)c3c2Cl)C1` (stereo unspecified), the relative growth was 0.0438 (active).
`N[C@@H]1CN(c2c(F)cc3c(=O)c(C(=O)O)cn([C@@H]4C[C@@H]4F)c3c2Cl)CC12CC2` was tested, and the relative growth was 0.0347 (active).
For `COc1ccc2c(c1OC)C(=O)OC2C1c2c(cc3c(c2OC)OCO3)CCN1C.Cl` (stereo unspecified), the relative growth was 0.0513 (active).
